IL1B secr inh: inhibitors of inflammasome signaling (IL-1 beta secretion); activity change, % at 57.5 µM; THP-1 LPS/ATP IL-1B secretion, AlphaLISA, 16 h; hits give low values; 360,000 tested, 4.7% active; in the data active = activity change below about -50%; inconclusive = mostly about -30% to -49%
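Secreted IL-1B measured by AlphaLISA bead assay after 16 h compound exposure of THP-1 cells; compounds (final up to 57.5 uM) added 1 h before LPS (250 ng/mL) and ATP (1.25 mM) stimulation; lower signal means less secretion.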
TDP1 cell CPT: growth inhibition of DT40 Tdp1-/-;hTDP1 cells with camptothecin (screen for TDP1 inhibitors); AID 686979; chicken DT40 Tdp1-/-;hTDP1 cells + 20 nM CPT, ATP luminescence, 48 h; Potency, µM (doses to about 46.2 µM), for the others: top-dose activity change, negative = growth inhibition, most hits filed as inhibitors; 420,000 tested, 12% active; note: potency is the fitted concentration of half-maximal effect; nearly all actives have a fitted effect of over 55% in size
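Cell growth measured by CellTiter-Glo luminescence after a minimum 48 h, 37 C compound exposure with 20 nM CPT in Tdp1-knockout DT40 cells stably expressing hTDP1, seeded 400/well; qHTS titration format.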
TDP1 cell noCPT: qHTS for Inhibitors of human tyrosyl-DNA phosphodiesterase 1 (TDP1): qHTS in cells in absence of CPT; DT40 Tdp1-/- hTDP1 cells, no CPT, ATP luminescence, 48 h; Potency, µM (highest dose often 46.2 µM), inactives show top-dose activity change, negative = growth inhibition, most hits filed as inhibitors; 420,000 tested, 15% active; note: potency is the fitted concentration of half-maximal effect; nearly all actives have a fitted effect of over 55% in size
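DT40 Tdp1-/-;hTDP1 cells, no CPT (DMSO vehicle only), 400 cells/well; compounds pin-transferred; ≥48 hr, 37 °C; CellTiter-Glo 30 min RT dark, luminescence read.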
HT1080-NT tox: kills 2HG-producing HT-1080-NT fibrosarcoma cells; Potency, µM (highest dose often 46.1 µM), for inactives: at the highest dose activity, negative = less viability, actives largely listed as cytotoxic; 360,000 tested, 1.6% active; HT-1080-NT fibrosarcoma viability, CellTiter-Glo ATP luminescence, 48 h;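 note: NT is the 2HG producing partner of a matched IDH1 knockdown line; potency is the fitted concentration of half-maximal effect; 0% = DMSO-treated cells and -100% = media-only wells without cells; nearly all actives have a fitted effect of over 55% in size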
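Viability of the 2HG-overproducing fibrosarcoma line after 48 hours of compound exposure at 37 degrees C was determined by luminescence with CellTiter-Glo, and concentration-effect curves were then fitted and categorized.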
HT1080 IDH1KD tx: HT-1080 IDH1 knockdown cell toxicity (counter line); HT-1080 IDH1 knockdown viability, ATP luminescence, 48 h; Potency, µM (doses to about 46.1 µM), for the others: at the highest dose activity, negative = toxicity, most hits filed as cytotoxic; 360,000 tested, 2% active; AID 686971;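 note: potency is the fitted concentration of half-maximal effect; 0% = DMSO wells and -100% = cell-free medium wells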
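Using the IDH1-knockdown HT-1080 line run in the same batch and compound series as the NT line, viability after 48 h at 37 °C was determined by CellTiter-Glo luminescence and expressed as % activity.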
* hit, by the source's call. Sampled rows, rich in hits. Any-hit rate of the full collection: about 19%. Unless noted, calls come from the whole dose curve; as a rule, active = well fitted curve in the direction sought with a large enough effect; inconclusive = small, poorly fitted or top-dose-only effect, or another doubt; inactive = no such curve, though single readings can be large; an effect the other way counts as inactive or inconclusive. Unless noted, % is set by controls: 0 for no effect and ±100 for the full control effect.

What do the screens show for `COc1ccc(-c2cc(C(=O)N3CCN(c4cccc(C)c4C)CC3)c3ccccc3n2)cc1OC`?
IL1B secr inh: -8.6; TDP1 cell CPT: inconclusive; TDP1 cell noCPT: 13µM*; HT1080-NT tox: -13.1%; HT1080 IDH1KD tx: -24.4%

What do the screens show for `CSc1ccc(C(=O)N2CCC(n3nccc3NC(=O)C3CC3)CC2)cc1`?
IL1B secr inh: 4.1; TDP1 cell CPT: -6.4%; TDP1 cell noCPT: 3.2%; HT1080-NT tox: -3.5%; HT1080 IDH1KD tx: 5.7%

How did COc1ccc(C(=O)N2CCCCC2c2cc(C(=O)Nc3ccc(OC)cc3C)no2)cc1 (configuration not stated) do in these assays?
IL1B secr inh: -4.7; TDP1 cell CPT: inconclusive; TDP1 cell noCPT: inconclusive; HT1080-NT tox: 10.1%; HT1080 IDH1KD tx: 0.0%

How did CCCCn1nnnc1C(c1cccs1)N1CCN(C/C=C/c2ccccc2)CC1 (configuration not stated) do in these assays?
IL1B secr inh: -0.2; TDP1 cell CPT: 20.6µM*; TDP1 cell noCPT: 23.1µM*; HT1080-NT tox: inconclusive; HT1080 IDH1KD tx: inconclusive

Results for Cc1cccc(C(=O)NNC(=O)C2CCCCC2)c1O ?
IL1B secr inh: 18.2; TDP1 cell CPT: inconclusive; TDP1 cell noCPT: 23.1µM*; HT1080-NT tox: -0.4%; HT1080 IDH1KD tx: -29.0%

What do the screens show for `CCc1ccc(S(=O)(=O)Nc2ccc(-c3ccc(N4CCCCCC4)nn3)cc2)cc1`?
TDP1 cell CPT: -10.7%; TDP1 cell noCPT: -6.6%

Results for COc1cc2ccccc2cc1C(=O)N/N=C/c1cccnc1 ?
IL1B secr inh: -11.4; TDP1 cell CPT: 14.6µM*; TDP1 cell noCPT: inconclusive; HT1080-NT tox: -11.6%; HT1080 IDH1KD tx: inconclusive

How did O=C(Nc1ccccc1)[C@@H]1CC=C[C@@H]2CCN(Cc3ccc(Cl)c(Cl)c3)C(=O)[C@@H]21 do in these assays?
IL1B secr inh: inconclusive; TDP1 cell CPT: inconclusive; TDP1 cell noCPT: 18.4µM*; HT1080-NT tox: inconclusive; HT1080 IDH1KD tx: inconclusive

What do the screens show for `O=C(Nc1cc2ccc(O)cc2oc1=O)c1ccccc1`?
TDP1 cell CPT: -0.8%; TDP1 cell noCPT: -17.5%

How did O=S1(=O)N=C(Nc2nc3c(s2)CCCC3)c2ccccc21 do in these assays?
IL1B secr inh: 4.8; TDP1 cell CPT: 6.51µM*; TDP1 cell noCPT: 5.17µM*; HT1080-NT tox: -18.7%; HT1080 IDH1KD tx: -16.0%

How did COC(=O)c1ccc(N=NN2CCCCCC2)cc1 do in these assays?
IL1B secr inh: -63.4*; TDP1 cell CPT: 0.6%; TDP1 cell noCPT: 2.1%; HT1080-NT tox: -6.4%; HT1080 IDH1KD tx: -1.0%

Results for CC1(C)OC(=O)C2(Cc3cc([N+](=O)[O-])ccc3N3CCCCCC32)C(=O)O1 (configuration not stated) ?
TDP1 cell CPT: -5.7%; TDP1 cell noCPT: -11.3%

How did CCc1ccc(-n2nc(C)c3c(C(=O)N4CCN(c5cccc(Cl)c5)CC4)cc(C)nc32)cc1 do in these assays?
TDP1 cell CPT: inconclusive; TDP1 cell noCPT: 20.6µM*

How did CCOc1ccc2nc(N(CCN(CC)CC)C(=O)/C=C/c3cccs3)sc2c1 do in these assays?
IL1B secr inh: -96.7*; TDP1 cell CPT: inconclusive; TDP1 cell noCPT: inconclusive; HT1080-NT tox: -27.6%; HT1080 IDH1KD tx: -20.2%

Results for C[C@@H]1CN([C@@H](C)CO)C(=O)c2cccc(NS(=O)(=O)c3cccs3)c2O[C@H]1CN(C)Cc1ccc(C(F)(F)F)cc1 ?
IL1B secr inh: -11.7; TDP1 cell CPT: 16.4µM*; TDP1 cell noCPT: inconclusive; HT1080-NT tox: -1.1%; HT1080 IDH1KD tx: -7.1%

How did COc1ccc(/C=C2\SC(=S)N(CCC(=O)N(CCO)c3ccccc3)C2=O)cc1OC do in these assays?
IL1B secr inh: -11.8; TDP1 cell CPT: inconclusive; TDP1 cell noCPT: inconclusive; HT1080-NT tox: -0.2%; HT1080 IDH1KD tx: 5.6%

How did COc1ccc(Cl)c(NCCC(=O)O)c1 do in these assays?
IL1B secr inh: -21.3; TDP1 cell CPT: -7.5%; TDP1 cell noCPT: 0.9%; HT1080-NT tox: -3.3%; HT1080 IDH1KD tx: 0.0%

How did CC(/C=C/c1ccc2c(c1)OCO2)=N/NC(=O)c1cccnc1 do in these assays?
IL1B secr inh: 2.9; TDP1 cell CPT: -30.0%; TDP1 cell noCPT: inconclusive; HT1080-NT tox: -7.4%; HT1080 IDH1KD tx: -6.1%

How did Cc1ccc(S(=O)(=O)N2CCC(C(=O)Nc3ccccc3N3CCCC3)CC2)cc1 do in these assays?
IL1B secr inh: -9.9; TDP1 cell CPT: -19.7%; TDP1 cell noCPT: -3.3%; HT1080-NT tox: -11.6%; HT1080 IDH1KD tx: -5.1%

Results for CC(=NCCc1c(C)[nH]c2ccc(OC(F)(F)F)cc12)C1=C(O)CC(c2ccccc2)CC1=O (configuration not stated) ?
IL1B secr inh: -12.2; TDP1 cell CPT: 4.61µM*; TDP1 cell noCPT: 3.26µM*; HT1080-NT tox: inconclusive; HT1080 IDH1KD tx: inconclusive

How did Cc1cccnc1NC(=O)C1CCC1 do in these assays?
IL1B secr inh: -1.7; TDP1 cell CPT: 9.7%; TDP1 cell noCPT: 1.0%; HT1080-NT tox: 5.4%; HT1080 IDH1KD tx: 3.4%

How did CCC(=O)N1CCC(C)(C(=O)Nc2nccc3ccccc23)C1 (configuration not stated) do in these assays?
IL1B secr inh: 28.9; TDP1 cell CPT: 5.4%; TDP1 cell noCPT: -18.5%; HT1080-NT tox: -0.2%; HT1080 IDH1KD tx: 7.6%

What do the screens show for `COC(=O)CNC(=O)Cc1c(C)n(C(=O)c2ccc(Cl)cc2)c2ccc(OC)cc12`?
IL1B secr inh: 23.5; TDP1 cell CPT: -24.7%; TDP1 cell noCPT: 0.7%; HT1080-NT tox: -12.3%; HT1080 IDH1KD tx: -11.4%

What do the screens show for `COc1ccc(N2CCN(C(=O)CNC(=O)c3ccccc3Cl)CC2)cc1`?
IL1B secr inh: 33.8; TDP1 cell CPT: -15.1%; TDP1 cell noCPT: -23.1%; HT1080-NT tox: 14.3%; HT1080 IDH1KD tx: 1.1%

Results for O=C(CSC(=S)N1CCCC1)N(Cc1nnc(-c2ccccc2Cl)o1)C1CC1 ?
IL1B secr inh: -3.9; TDP1 cell CPT: -18.0%; TDP1 cell noCPT: 1.8%; HT1080-NT tox: -3.4%; HT1080 IDH1KD tx: 7.1%

How did CCCN1CCN(CCNC(=O)Nc2ccccc2OCC)CC1 do in these assays?
TDP1 cell CPT: -4.4%; TDP1 cell noCPT: -0.1%

Results for COc1ccccc1-c1ccc2ncnc(N3CCOCC3)c2c1 ?
TDP1 cell CPT: 18.4µM*; TDP1 cell noCPT: 20.6µM*

Results for COc1cc(-c2nc3cc(C)ccn3c2NC2CCCCC2)ccc1-c1ccc(C(C)=O)cc1 ?
IL1B secr inh: inconclusive; TDP1 cell CPT: 13µM*; TDP1 cell noCPT: 7.31µM*; HT1080-NT tox: -19.9%; HT1080 IDH1KD tx: inconclusive

What do the screens show for `COc1ccccc1N1CCN(C(=O)c2ccc3ncsc3c2)CC1`?
IL1B secr inh: 17.2; TDP1 cell CPT: 6.51µM*; TDP1 cell noCPT: 2.31µM*; HT1080-NT tox: 11.6µM*; HT1080 IDH1KD tx: 8.2µM*

How did O=C(Nc1ccc(NC(=S)NC(=O)c2ccccc2Cl)cc1)c1cccc(Cl)c1 do in these assays?
IL1B secr inh: -19.9; TDP1 cell CPT: 18.4µM*; TDP1 cell noCPT: 16.4µM*; HT1080-NT tox: -22.8%; HT1080 IDH1KD tx: inconclusive

What do the screens show for `COc1ccc(NC(=O)C2CCCN2S(=O)(=O)c2cccs2)c([N+](=O)[O-])c1` (configuration not stated)?
IL1B secr inh: -12.2; TDP1 cell CPT: 20.6µM*; TDP1 cell noCPT: 10.3µM*; HT1080-NT tox: -4.7%; HT1080 IDH1KD tx: -13.9%

Screening results (PubChem BioAssay)
